# Screens from PubChem.
# Rows were chosen to be rich in hits. Some 2.5% of all compounds tested hit in one or more screens of this group.
# TMEM16A act: TMEM16A chloride channel activators or potentiators, primary screen, cell-based, HTS; HEK293 TMEM16A/YFP-H148Q/I152L, iodide quench fluorescence; active compounds read low; AID 623877, 2012; actives 0.3% (n = 340,000); Anoctamin-1 (Mus musculus), Q8BHY3; B-score at 10 µM;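 active means fluorescence-ratio B-score plate-corrected deviation score at least 3 library SD below zero, with starting fluorescence score within 5 deviations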;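 further: channel opened by trigger with iodide after compound preincubation; score built on the fluorescence ratio of max minus min over baseline; more negative score means more quench and so TMEM16A activation or potentiation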
# ANO1 block: TMEM16A chloride channel inhibitors, primary screen, cell-based, HTS. Anoctamin-1 (Mus musculus), Q8BHY3. HEK293 TMEM16A/YFP iodide influx fluorescence, ionomycin. normalized B-score (activity score, 25-100; higher = stronger inhibition) at 10 µM. actives 1.2% (n = 310,000);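 active means ratio plate-corrected score three or more library SD toward inhibition, starting fluorescence score within five deviations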;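 further: score derived from kinetic fluorescence span divided by baseline fluorescence per well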
# CHT PAM: CHT positive allosteric modulators, primary screen, cell-based, membrane potential dye, choline EC20; High affinity choline transporter 1 (Homo sapiens), Q9GZV3; CHT-expressing cells; active compounds read high; LV-AA mutant CHT in HEK293 cells; B-score at 10 µM; actives 0.49% (n = 310,000); AID 488977, 2010;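 active means initial fluorescence not abnormally high and integrated response B-score, plate-corrected, over 3 SD above library mean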
# Target sequence (Q9GZV3 whole entry, looked up): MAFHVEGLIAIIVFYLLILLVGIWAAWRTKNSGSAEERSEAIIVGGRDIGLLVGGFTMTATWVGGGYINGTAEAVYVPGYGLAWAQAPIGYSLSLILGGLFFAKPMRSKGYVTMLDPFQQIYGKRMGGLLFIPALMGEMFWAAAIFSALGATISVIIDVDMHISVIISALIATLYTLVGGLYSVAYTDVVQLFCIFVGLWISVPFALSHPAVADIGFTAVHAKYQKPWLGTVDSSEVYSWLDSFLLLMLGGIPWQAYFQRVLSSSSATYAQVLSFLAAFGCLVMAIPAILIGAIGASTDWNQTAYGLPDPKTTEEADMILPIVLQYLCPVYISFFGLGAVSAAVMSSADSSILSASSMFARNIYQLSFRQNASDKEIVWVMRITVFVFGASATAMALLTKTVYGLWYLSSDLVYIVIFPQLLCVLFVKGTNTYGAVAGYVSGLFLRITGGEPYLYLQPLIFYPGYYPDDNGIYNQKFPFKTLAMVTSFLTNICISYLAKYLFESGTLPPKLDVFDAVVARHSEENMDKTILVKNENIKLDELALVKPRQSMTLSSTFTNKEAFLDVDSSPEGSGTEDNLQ
# CHT inh: inhibitors of human choline transporter CHT | High affinity choline transporter 1 (Homo sapiens), Q9GZV3 | CHT-expressing cells, membrane potential dye, choline response; active compounds read low | B-score at 10 µM | actives 0.86% (n = 310,000) | AID 488975, 2010;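 active means B-score over 3 SD under the library average, and starting fluorescence ratio not unusually high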;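 further: choline stimulus applied at its EC90 after an EC20 pre-addition; B-score computed on integrated fluorescence ratio after choline addition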
# PKA-R1A activ: activators of PKA-R1A holoenzyme, primary screen, biochemical, fluorescence polarization, Cy5-IP20, bovine R1A, mouse PKAc; PKA-R1A dissociation; scaled: DMSO 0%, 113 µM cGMP 100%; AID 504707, 2011; activation, % at 11.4 µM; actives 0.083% (n = 340,000); cAMP-dependent protein kinase type I-alpha regulatory subunit (Bos taurus) + …;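 active means percent activation above the mean of all tested compounds plus 3 SD, cut at about 19% in these data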;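 further: higher means more PKAc released from R1A so a rise in polarization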
# PKA-R2B activ: activators of PKA-R2B holoenzyme, primary screen, biochemical, fluorescence polarization, Cy5-IP20, human | cAMP-dependent protein kinase catalytic subunit beta (Homo sapiens) + cAMP-dependent … | AID 504700, 2011 | activation, % at 11.4 µM | actives 0.079% (n = 340,000) | PKA-R2B holoenzyme dissociation; R2B truncated from residue 108, S112A mutant; 0% DMSO only, 100% 113 µM cGMP;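 active means activation above a cutoff set at the mean over all compounds plus 3 SD, cut at about 18% in these data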;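 further: higher means more holoenzyme dissociation and a rise in polarization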
# * = called active by the depositor; i = inactive; · = no result shown.
SMILES,TMEM16A act,ANO1 block,CHT PAM,CHT inh,PKA-R1A activ,PKA-R2B activ
COc1ccc2c(c1)c(C(=O)C(C)N1CCCCC1)c(C)n2C (stereo not drawn),i,i,i,i,-2,-10
COc1ccc(CNCCc2cccc(F)c2)c2ccccc12,·,i,i,-7.2*,·,·
COc1cc(/C=C/c2nc3ccccc3c(=O)n2-c2cccc(O)c2)ccc1O,-5.2*,i,i,i,-10,-11
CCCN(CC#CCOc1ccc(OC)cc1)CCC,-16*,i,i,i,1,-2
C=CCNC(=S)N1Cc2ccccc2-n2nncc2C1,·,·,·,·,-1,4
C/C(Cl)=C/CC1(CN2CCCC2=O)C(=O)NC(=O)NC1=O,i,i,i,i,0,7
CCOc1ccc(-c2c(C)n(-c3ccc(OCC)cc3)c3[n+]2CCCCC3)cc1,i,25*,i,i,-5,1
CCOC(=O)CCN=Cc1c(O)n(-c2ccc(Br)cc2)c(=O)[nH]c1=O,i,i,i,i,-2,6
C=CCn1c(O)c(C(C)=O)c(=O)[nH]c1=O (tested in a mixture with another compound),i,i,i,i,1,1
C/C(=C/C=C/[C@@H](C)C(=O)O)[C@H]1CN[C@H](C(=O)O)[C@H]1CC(=O)O,i,i,i,i,-7,3
CCCC(C)C1C(C#N)=C(N)Oc2c1c(=O)oc1ccccc21 (stereo not drawn),i,100*,i,i,9,6
Cn1ncnc2c(=O)n(C)c(=O)nc1-2,i,25*,i,i,-15,-7
C[C@@H]1CN([C@H](C)CO)C(=O)CCCn2nncc2CO[C@H]1CN(C)C(=O)Oc1ccccc1,·,·,·,·,5,-5
CCOc1cccc(=NC2CCCCC2)c2c(C)n(C)c(C)c12,i,100*,i,i,·,·
CN1CCN(CC#CCOc2ccc(Cl)cc2)CC1,i,i,i,i,0,-6
O=C(Cn1ncc2c3ccccc3n(Cc3ccccc3F)c2c1=O)N1CCC2(CC1)OCCO2,-21*,i,i,i,3,-6
CCOC(=O)c1cccc(-[n+]2c(-c3ccccc3)cc(-c3ccccc3)cc2-c2ccccc2)c1,-5.6*,i,i,i,-2,5
COc1cc2c(c(OC)c1OC)-c1ccc(O)cc1[C@@H](NC(C)=O)CC2,i,i,8*,i,-7,-5
CN1CN(c2ccccc2)C2(CCN(CCCSc3ccccc3NC(=O)/C=C/c3ccccc3)CC2)C1=O,i,·,·,·,13,-2
CS(=O)(=O)c1ccc(C2=C(CNC(=O)c3cccs3)[C@H]3CC[C@@H](C2)N3Cc2ccco2)cc1,·,·,·,·,10,4
Cc1ccc(-c2cc(-c3ccccc3)cc(-c3ccccc3)[n+]2-c2ccccc2)cc1,i,100*,i,i,-2,-2
C=C(C)CN1CC[C@]23c4c5ccc(O)c4O[C@H]2c2[nH]c4ccccc4c2C[C@@]3(O)C1C5,·,i,i,-5.3*,·,·
NC1=NC(=O)N2CC12 (stereo not drawn),i,·,·,·,12,-9
CC1=C(O)C(=O)C=C2C1=CC=C1C2(C)CCC2(C)C3CC(C)(C(=O)O)CCC3(C)CCC12C (stereo not drawn),-10*,·,·,·,-4,-9
COc1cccc(OCc2cc(C(=O)N3C[C@H]4C[C@@H](C3)c3cccc(=O)n3C4)no2)c1,i,·,·,·,-11,-9
SMILES,TMEM16A act,ANO1 block,CHT PAM,CHT inh,PKA-R1A activ,PKA-R2B activ
COC(=O)C1=C(c2ccc(S(C)(=O)=O)cc2)C[C@@H]2CC[C@H]1N2C(=O)NCc1cccc2ccccc12,i,i,i,i,-1,3
C[N+](C)(C)CC#CCN1CCCC1=O,-7.9*,i,i,i,-17,-5
CCC/C=N/O,i,·,·,·,3,6
COc1ccc(C(C)=O)cc1Cc1c(O)[nH]c(=S)[nH]c1=O,i,i,i,i,1,-9
CCOc1ccc(-n2c(-c3ccoc3)nc3ccccc3c2=O)cc1,i,i,i,i,-1,-3
COC(=O)C1=C(c2cc3ccccc3s2)C[C@@H]2CC[C@H]1N2C(=O)N1CCC(C)CC1,i,i,i,i,1,-10
CN1C(=O)COc2c(C(=O)NC3CN4CCC3CC4)cc(Cl)cc21 (stereo not drawn),·,i,8.9*,i,·,·
c1ccc(-c2ccncc2)cc1,i,·,·,·,-2,-1
C/C=C(\C)C(=O)OC1C(C)=C2C(C1OC(=O)CCCCC)C(C)(OC(C)=O)CC(OC(=O)CCC)C1(O)C2OC(=O)C1(C)O (stereo not drawn),·,100*,8*,i,·,·
O=C(Cc1cccs1)N1Cc2ccccc2-n2nncc2C1,·,·,·,·,-3,6
CCN(CC)C(=O)c1ccc(NC(=O)c2cccc(S(=O)(=O)N3CCN(Cc4ccccc4)CC3)c2)cc1,i,25*,i,i,2,-10
c1ccc(-c2cc(-c3ccccc3)[n+](-c3ccccc3)c(-c3ccccc3)c2)cc1,i,25*,i,i,4,0
COC(=O)C1=C(C(=O)OC)C2OC1c1cc3ccccc3cc12,-4.9*,·,·,·,10,-17
Fc1ccc(C2NCCc3[nH]cnc32)cc1 (stereo not drawn),i,i,i,i,1,-9
C=CCOC(=O)N1Cc2ccccc2-n2nncc2C1,·,·,·,·,-3,-6
COC(=O)C1=C(c2ccc(OCc3ccccc3)cc2)C[C@@H]2CC[C@H]1N2C(=O)NCc1ccccc1C(F)(F)F,·,·,·,·,7,-5
COc1ccccc1N1C(=O)NC(=O)C2(Cc3cc(C)ccc3N(C)C2)C1=O (stereo not drawn),i,i,i,i,-6,-4
COC1CCC(OC2CC(C3(C)CCC4(CC(O)C(C)C(C(C)/C=C(\C)C(=O)C(C)CC(C)C(=O)O)O4)O3)OC3(OC(C4OC(O)(CO)C(C)CC4C)CC3C)C2C)OC1C (stereo not drawn),-4.8*,·,·,·,4,12
COC1C(OC(=O)c2ccc(C)[nH]2)C(O)C(Oc2ccc3c(O)c(NC(=O)c4ccc(O)c(CC=C(C)C)c4)c(=O)oc3c2Cl)OC1(C)C (stereo not drawn),i,100*,i,i,3,3
